Most compounds without a hit are left out; they make up all but 2.9% or so of the library.
TSHR antagonist: human thyrotropin receptor antagonism. P16473. TSHR-expressing cells, TSH-stimulated cAMP HTRF, 2 h; stronger effect = lower value. activity change, negative = inhibition, % at 11.5 µM. 0.2% of 330,000 active;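 active means activity change below a set negative limit, meaning inhibition stronger than a set level, cut at about -70% in these data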
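Inhibition of cAMP made by TSHR-expressing cells under TSH stimulation (4nM final, EC80; 2 h, 37 deg C) is quantified with a one-step lysis HTRF kit, anti-cAMP cryptate versus cAMP-d2.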
DRD3 agonist: agonists of human D3 dopamine receptor; P35462; D3R DiscoveRx beta-arrestin cells, luminescence, 90 min; max activation, %; 0.58% of 410,000 active; AID 652048; in the data active means max activation above about 30%
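Agonist-mode cell screen: cells plated at 1500/well and incubated overnight at 37 °C, then exposed to library compounds for 90 min at 37 °C. Detection reagent was added for 30–60 min at room temperature, and luminescence was read.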
D3 antag: blocks the human D3 dopamine receptor. P35462. D3R cells, DiscoveRx beta-arrestin luminescence, antagonist mode; stronger effect = lower value. max response, negative = inhibition, %. 2.5% of 360,000 active. AID 652054; in the data active means max response below about -50%
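Cells plated overnight at 1500 cells/well, then exposed to library compounds with dopamine controls for 90 minutes at 37 degrees C. DiscoveRx reagent added for 30–60 minutes at room temperature; luminescence read, quantitative HTS format.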
B2AR arrestin: beta2AR (human) beta-arrestin recruitment activity; 0.02% of 330,000 active; P07550; beta-arrestin recruitment to beta2AR, cell-based reporter; AID 492947; Potency, µM (highest dose often 46.1 µM), hits mostly activators; active means well fitted activation curve with a large enough effect; further: nearly all actives have a fitted effect of over 65% in size
Target sequence (P07550 whole entry, looked up): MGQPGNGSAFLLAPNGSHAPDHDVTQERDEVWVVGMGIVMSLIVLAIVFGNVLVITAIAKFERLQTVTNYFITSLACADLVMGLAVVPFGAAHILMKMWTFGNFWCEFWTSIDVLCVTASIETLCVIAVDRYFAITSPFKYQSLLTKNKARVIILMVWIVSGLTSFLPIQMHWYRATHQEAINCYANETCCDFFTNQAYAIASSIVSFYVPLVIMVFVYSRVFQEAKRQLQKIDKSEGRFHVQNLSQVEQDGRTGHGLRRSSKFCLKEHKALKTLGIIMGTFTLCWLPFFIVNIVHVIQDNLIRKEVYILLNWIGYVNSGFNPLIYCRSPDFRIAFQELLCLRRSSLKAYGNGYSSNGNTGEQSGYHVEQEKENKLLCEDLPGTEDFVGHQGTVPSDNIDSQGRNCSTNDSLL
Numbers stand for hits; n = inactive; u = inconclusive; x = not tested or not shown.

SMILES	TSHR antagonist	DRD3 agonist	D3 antag	B2AR arrestin
COc1cc(C=O)ccc1OCCCOc1ccccc1C(=O)O	n	n	-54.7	n
COc1cc(C2c3c(oc4ccc(C)cc4c3=O)C(=O)N2Cc2ccccc2)ccc1O (stereo not given)	x	n	x	x
O=C(CCN1CCN(c2ccccn2)CC1)Nc1ccc(F)cc1	n	n	u	n
O=S(=O)(NCc1nc2cccnc2n1Cc1ccccc1Cl)c1ccc(F)c(Cl)c1	x	n	x	x
COc1ccccc1-c1cnnc(N/N=C/c2ccc(-c3cccc(Br)c3)o2)n1	n	56.6	n	n
O=[N+]([O-])c1ccc(OCC(O)CN2CCN(c3ccccc3F)CC2)cc1 (stereo not given)	n	59.4	n	n
O=C(O)c1cccc2c1/C(=N/Nc1ccc([N+](=O)[O-])cc1[N+](=O)[O-])c1ccccc1-2	n	n	-54	n
O=C(Cn1c(=O)oc2cc(S(=O)(=O)N3CCCC3)ccc21)N1CCN(c2ccccc2)CC1	n	n	-58.4	n
CCN(CC)CCNC(=O)c1c(C)[nH]c(/C=C2\C(=O)Nc3ccc(F)cc32)c1C	x	n	x	x
S=C(NCCN(C1CCCCC1)C1CCCC1)Nc1cccc(Cl)c1	n	n	-102.0	n
Oc1ccc(Br)cc1C=Nc1ccc2c3c(cccc13)CC2	n	n	-53.8	n
O=c1c2ccccc2c2ccccc2c(=O)n1Cc1cccnc1	n	n	-108	n
O=[N+]([O-])c1cc(Cl)cc(/C=N\Nc2ccccn2)c1O	n	n	-106	n
CC(=O)Nc1ccc(C(=O)N/N=C/c2cc(Br)cc(Br)c2O)cc1	n	n	n	n
CCc1ccc(CNC(=O)CSc2cc(=O)n(C)c3ccc(Cl)cc23)cc1	x	n	x	x
CC(C)CNC(=O)C1CCN(c2ccc(S(=O)(=O)N3CCOCC3)cc2)CC1	-77.4	n	n	n
CN(C)C(CNC(=O)Cc1cccc(C(F)(F)F)c1)c1ccccc1 (stereo not given)	n	n	n	n
COc1ccc(NCc2cc3ccc(OC)cc3n(CC(=O)Nc3ccc(C)c(C)c3)c2=O)cc1	x	n	x	x
CC(C)Oc1ccc(CNC(=O)c2cccc(NC(=O)N3CCSc4ncccc43)c2)cc1	x	n	x	x
Cc1cccc(C)c1-n1nnnc1C(c1ccccc1OC(F)(F)F)N1CCN(C/C=C/c2ccccc2)CC1 (stereo not given)	x	n	-95	x
NC(=O)c1cc2cc(Cl)ccc2oc1=O	n	n	u	n
Cc1ccccc1CS(=O)(=O)c1nnc([C@H](CC(C)C)NC(=O)OC(C)(C)C)o1	n	n	-65.9	n
O=C(Nc1nnc(CC2=CCCCC2)s1)Nc1ccccc1F	n	n	n	n
O=C1CCC[C@@H]2C[C@@]3(C[C@@H]4CCN1[C@H]24)Nc1cc(Cl)ccc1NC3=NC1CCCCC1	x	n	-78	x
O=C1CNC(=S)N1c1nc(-c2ccccc2)cs1	n	n	n	n
SMILES	TSHR antagonist	DRD3 agonist	D3 antag	B2AR arrestin
CS(=O)(=O)N1CCCCC1c1cc(C(=O)NCc2ccc(F)cc2)no1 (stereo not given)	x	n	-87.8	x
Cn1cc(CC(=O)NC2CCCCC2)c2ccccc21	n	n	n	n
Cc1ccc(CNC(=O)CN2N=C(c3ccc(C)cc3)CCC2=O)cc1	x	n	x	x
Cc1nc(S(=O)(=O)N2CCN(c3ccc(Cl)cc3)CC2)cn1C	x	n	x	x
CCOc1ccccc1-c1noc(CSc2nnc(-c3ccccc3)n2-c2cccc(C)c2)n1	x	n	x	x
CCCOc1ccc(CCc2n[nH]c(=S)n2Cc2ccccc2)cc1	n	n	-55	n
COC(=O)C1=C(C(=O)c2ccccc2)C(c2ccc(OC)c(OC)c2)Nc2nnnn21 (stereo not given)	n	n	-75	n
CC1(C)CC(=O)c2cc(-c3nc(-c4ccccc4)cs3)c(=O)[nH]c2C1	x	n	x	x
NS(=O)(=O)c1ccc(CCNCC#Cc2ccccc2)cc1	n	n	n	n
CCOC(=O)c1cc(C)n(CC2CCC(C(=O)Nc3ccc(OC)cc3)CC2)c1C (stereo not given)	x	30.5	x	x
COc1ccc(C(c2nnnn2CCc2ccccc2)N2CCN(C3CCCC3)CC2)cc1 (stereo not given)	n	n	-85	n
Cc1ccccc1C(=O)NC1(C(F)(F)F)C(=O)Nc2c1c(=O)[nH]c(=O)n2-c1ccc(F)cc1 (stereo not given)	x	n	x	x
COc1ccc(N2CCN(C(=O)[C@H](C)NC(=O)c3ccccc3Cl)CC2)cc1	-99	n	n	n
CCN1C(=O)c2ccccc2Sc2ccc(C(=O)NCCC(C)C)cc21	n	n	n	n
CC(C)c1ccc(NC(=O)Nc2nc(C(N)C(C)C)cs2)cc1 (stereo not given)	x	42.6	-53.5	x

Screening results (PubChem BioAssay)
